From PubChem BioAssay (NCATS)
Results filed as inconclusive are left out. Calls of active or inactive are those of the source. Calls follow the shape of the dose curve; as a rule, active = well fitted curve in the direction sought with a large enough effect; inconclusive = small, poorly fitted or top-dose-only effect, or another doubt; inactive = no such curve, though single readings can be large; an effect the other way counts as inactive or inconclusive.

assay: qHTS assay to identify small molecule inhibitors of chordoma cells - UCH-2 (AID 1259356); details: UCH-2 chordoma viability, CellTiter-Glo ATP luminescence, 48 h; series mostly up to 46.1 µM; activity change, negative = inhibition: at the top concentration
% is scaled to controls: 0 for no effect and ±100 for the full control effect.

Structure (SMILES) | activity change, negative = inhibition
Nc1nc(NC2CC2)c2ncn([C@@H]3C=C[C@@H](CO)C3)c2n1 | -0.634% (inactive)
CCN(CC)C(=O)c1cccnc1 | 2.13% (inactive)
C[C@@H]1O[C@@H](OC[C@H]2O[C@@H](Oc3c(-c4ccc(OCCO)c(OCCO)c4)oc4cc(OCCO)cc(O)c4c3=O)[C@H](O)[C@@H](O)[C@@H]2O)[C@H](O)[C@H](O)[C@H]1O | 6.41% (inactive)
Cc1ncc(C[n+]2csc(CCO)c2C)c(N)n1 | -0.895% [at 20.6 µM] (inactive)
Nc1ncnc2c1ncn2CCOCP(=O)(O)O | -1.08% (inactive)
Cc1ccc(S(=O)(=O)NC(=O)N[C@@H](C)Cc2ccccc2)cc1 | -11.4% (inactive)

assay: P-glycoprotein substrates identified in KB-8-5-11 adenocarcinoma cell line, qHTS therapeutic library screen (AID 1346987); details: KB-8-5-11 (P-gp overexpressing) viability, CellTiter-Glo, 72 h; series mostly up to 44.5 µM; activity change, negative = cytotoxicity: at the top concentration; also: nearly all actives have a fitted effect of over 65% in size; also: potency is read from the fitted curve at half-maximal effect
Summary of the method: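 P-gp-mediated resistance screen: KB-8-5-11 cells treated 72 h with compounds in dose-response. CellTiter-Glo viability.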

Structure (SMILES) | activity change, negative = cytotoxicity | Potency
C[C@H](O)CN(C)C | -0.005% (inactive) | –
C[C@@H]1C/C=C/C=C/C=C/C=C/[C@H](O[C@@H]2O[C@H](C)[C@@H](O)[C@H](N)[C@@H]2O)C[C@@H]2O[C@](O)(C[C@@H](O)C[C@H]3O[C@@H]3/C=C/C(=O)O1)C[C@H](O)[C@H]2C(=O)O | -0.114% (inactive) | –
COc1ccc(/C=N/NC(=O)c2ccncc2)c(C(=O)O)c1OC | 0.157% (inactive) | –
FC(F)OC(Cl)C(F)(F)F (centres undefined) | -1.52% (inactive) | –
O=C(O)/C=C/c1ccccc1 | 2.91% (inactive) | –
O=P(O)(O)OP(=O)(O)O | -16.9% (inactive) | –
O=S(=O)(O)CC(S)CS (centres undefined) | -1.14% (inactive) | –
CCCOC(=O)c1ccccc1O | 2.03% (inactive) | –
O=C1c2c(O)cccc2[C@H]([C@@H]2O[C@H](CO)[C@@H](O)[C@H](O)[C@H]2O)c2cc(CO)cc(O)c21 | -21.8% (inactive) | –
O=P(O)(O)OP(=O)(O)OP(=O)(O)O | 6.62% (inactive) | –
CN1CCC(OC(=O)C(Oc2ccc(Cl)cc2)Oc2ccc(Cl)cc2)CC1 | 2.51% (inactive) | –
CC(=O)N[C@@H]1C(O[C@H]2O[C@H](C(=O)O)C(O)[C@H](O)[C@H]2O)[C@H](O)[C@@H](CO)O[C@H]1O[C@@H]1C(C(=O)O)O[C@@H](O[C@H]2[C@H](O)[C@@H](CO)OC(O)[C@@H]2NC(C)=O)[C@H](O)[C@H]1O (some centres undefined) | 1.3% (inactive) | –
NC[C@H]1O[C@H](O[C@H]2[C@H](O)[C@@H](O[C@H]3O[C@H](CO)[C@@H](O)[C@H](N)[C@H]3O)[C@H](N)C[C@@H]2N)[C@H](O)[C@@H](O)[C@@H]1O | 8.09% [at 17.3 µM] (inactive) | –
Nc1nc(/C(=C/CC(=O)O)C(=O)N[C@@H]2C(=O)N3C(C(=O)O)=CCS[C@H]23)cs1 | 8.22% (inactive) | –
NC(=O)C1c2ccccc2CCc2ccccc21 | -10.7% (inactive) | –
C=C1CC[C@H](O)C/C1=C\C=C1/CCC[C@]2(C)[C@@H]([C@H](C)CCCC(C)C)CC[C@@H]12 | -23.9% (inactive) | –
COC1=C(OC)C(=O)C(C/C=C(\C)CC/C=C(\C)CC/C=C(\C)CC/C=C(\C)CC/C=C(\C)CC/C=C(\C)CC/C=C(\C)CC/C=C(\C)CC/C=C(\C)CCC=C(C)C)=C(C)C1=O | 17.8% (inactive) | –
c1ccc(-n2cnnn2)cc1 | -14.4% (inactive) | –
CC1CCCCN1CCCOC(=O)c1ccccc1 (centres undefined) | 26.2% (inactive) | –

Structure (SMILES) | activity change, negative = cytotoxicity | Potency
N=C(N)c1ccc(/C=C/c2ccc(C(=N)N)cc2O)cc1 | – | 18.4 µM (active)
CN(Cc1ccccc1)Cc1ccccc1 | 0.262% (inactive) | –
CC(=O)NCCCS(=O)(=O)O | 21.1% (inactive) | –
CCCc1ccc(C(=O)O)cc1 | -9.29% (inactive) | –
O=C1NC(=O)[C@H]2[C@@H]1[C@@H]1C=C[C@H]2C1 | 6.13% (inactive) | –
CCN(CC)CCOC(=O)c1cccnc1 | 4.62% (inactive) | –
O=C(O)Cc1cc(I)c(Oc2ccc(O)c(I)c2)c(I)c1 | – | inactive
O=C(O)/C=C/C(=O)Nc1ccc(S(=O)(=O)Nc2nccs2)cc1 | 4.68% (inactive) | –
CN1CCc2c(c3ccccc3n2Cc2ccccc2)C1 | -9.54% [at 17.3 µM] (inactive) | –
Cc1cc(O)c2c(c1)O[C@@]1(C)CC[C@H]3C(C)(C)CCCC34CO[C@@H]2[C@H]41 (some centres undefined) | -21.7% (inactive) | –
CC1(O)CCC(C(C)(C)O)CC1 (centres undefined) | -9.62% (inactive) | –
CN[C@@H]1[C@@H](O)[C@@H](O[C@@H]2[C@@H](O)[C@H](OC3OC(CN)=CCC3N)[C@@H](N)C[C@H]2N)OC[C@]1(C)O (some centres undefined) | 7.22% [at 17.3 µM] (inactive) | –
CC1(C)S[C@@H]2[C@H](N3C(=O)C(c4ccccc4)NC3(C)C)C(=O)N2[C@H]1C(=O)O (some centres undefined) | -12.9% (inactive) | –
Nc1nc(NC2CC2)c2ncn([C@@H]3C=C[C@@H](CO)C3)c2n1 | -5.92% (inactive) | –
CCN(CC)C(=O)c1cccnc1 | -4.64% (inactive) | –
C[C@@H]1O[C@@H](OC[C@H]2O[C@@H](Oc3c(-c4ccc(OCCO)c(OCCO)c4)oc4cc(OCCO)cc(O)c4c3=O)[C@H](O)[C@@H](O)[C@@H]2O)[C@H](O)[C@H](O)[C@H]1O | 1.82% (inactive) | –
Cc1ncc(C[n+]2csc(CCO)c2C)c(N)n1 | -9.03% [at 17.3 µM] (inactive) | –
Nc1ncnc2c1ncn2CCOCP(=O)(O)O | 6.83% (inactive) | –
Cc1ccc(S(=O)(=O)NC(=O)N[C@@H](C)Cc2ccccc2)cc1 | 5.79% (inactive) | –
